This is a sample that favours compounds with a hit; in the whole collection about 0.68% have one here.
UGM FP inh = Mtb UDP-galactopyranose mutase inhibition | P9WIQ1 | purified UGM, fluorescence polarization probe displacement | AID 504406 | inhibition, % at 10 µM | 320,000 compounds, 0.06% hits; in the data active = inhibition above about 10%, passing the limit was not always enough
Target sequence (P9WIQ1 whole entry, looked up): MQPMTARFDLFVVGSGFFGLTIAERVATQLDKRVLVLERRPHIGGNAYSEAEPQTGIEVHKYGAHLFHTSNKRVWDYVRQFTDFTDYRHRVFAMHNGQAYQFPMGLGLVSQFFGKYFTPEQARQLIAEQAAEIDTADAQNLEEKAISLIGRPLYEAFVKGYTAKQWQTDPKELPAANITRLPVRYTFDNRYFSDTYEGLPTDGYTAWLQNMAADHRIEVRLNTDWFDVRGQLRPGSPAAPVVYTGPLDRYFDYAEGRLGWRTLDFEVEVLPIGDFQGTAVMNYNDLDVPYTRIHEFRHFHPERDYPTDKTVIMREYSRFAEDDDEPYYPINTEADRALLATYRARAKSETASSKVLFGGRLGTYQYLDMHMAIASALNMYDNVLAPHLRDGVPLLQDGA
Sa RN4220 lethal = S. aureus RN4220 growth inhibition; OD600, 16 h; inhibition, % (no concentration beside the values); 330,000 compounds, 0.33% hits; in the data active = inhibition above about 85%;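 note: plate controls were untreated cells for no effect and reference antibiotic for full effect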
ugtP null kill = kills S. aureus RN4220 lacking UgtP; growth inhibition, % (no concentration beside the values); 330,000 compounds, 0.54% hits; S. aureus RN4220 ugtP deletion, OD600 growth, 16 h; in the data active = growth inhibition above about 68%;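 note: plate controls were untreated wells for no effect and antibiotic for full effect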
Mtb betalactam = beta-lactam sensitization of Mtb H37Rv; M. tuberculosis H37Rv growth with meropenem, percent inhibition; inhibition, % at 25 µM; 330,000 compounds, 0.27% hits; call rule not given here;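 note: growth measured after seven days incubation then overnight dye step; 0% = bacteria only wells and 100% = bacteria with antibiotic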
Mtb hypoxia inh = reduces hypoxia-regulated biosensor signal in M. tuberculosis; 300,000 compounds, 0.1% hits; fluorescence inhibition, % (no concentration beside the values); M. tuberculosis hypoxia-regulated fluorescent reporter, fluorescence; in the data active = fluorescence inhibition mostly above about 23%, no sharp cut-off; inactive = mostly below about 17%
Rv3671c protease = inhibits the M. tuberculosis serine protease Rv3671c; P9WHR9; inhibition, % at 5.96 µM; 320,000 compounds, 0.048% hits; in the data active = inhibition above about 38%;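 note: extracellular domain of Rv3671c used as enzyme; 0% = enzyme with DMSO and 100% = no enzyme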
* = called active by the depositor; . = no result shown; + = active, no number; ! = not active in a repeat.

SMILES | UGM FP inh | Sa RN4220 lethal | ugtP null kill | Mtb betalactam | Mtb hypoxia inh | Rv3671c protease
COc1ccc(-n2c(=O)c3ccccc3n(CC(=O)c3ccccc3)c2=O)cc1OC | -2 | 1 | 1 | -5 | 1 | -1
CCOC(=O)C1CCN(c2c(C(=O)c3ccccc3)cnc3ccc(Cl)cc23)CC1 | 0 | 55 | 100* | -1 | . | 4
COc1cccc(C2=CC(=O)CC(c3ccc(OC)c(OC)c3)C2)c1 (stereo not given) | . | 11 | -7 | . | 4 | .
C#CCNC(=O)C1=CC(C2CC2)CC(OCc2ccc(CO)cc2)O1 (stereo not given) | . | 1 | -11 | . | 6 | .
NC(N)=NC(=O)c1nc(Cl)c(N)nc1N | 0 | 9 | 98*! | 4 | 7 | -3
CCC1=C(OC(=O)N(CC)CC)N2C(=O)OC(=NCCc3c[nH]c4ccccc34)[C@]2(C)C2C1=CCC1C(=O)N(CC(=O)OC)C(=O)C12 (stereo not given in full) | . | 9 | -1 | . | 0 | .
COC(CC=CC(=O)C(C)OCc1ccccc1)OC (stereo not given) | . | 5 | -4 | . | 13 | .
COc1ccccc1-c1nnc(NC(=O)c2ccc(S(=O)(=O)N(C)Cc3ccccc3)cc2)o1 | 0 | 110* | 99* | 77 | . | 4
CC(C)(C)NC(=O)C(=Cc1ccco1)c1ccccc1 | . | 5 | -3 | . | 2 | .
COc1cc(C=CC(=O)OCC(=O)Nc2c(C)n(C)n(-c3ccccc3)c2=O)ccc1OCC#N | . | 3 | -3 | . | 2 | .
COc1ccc(C(=O)CC(=O)C(=O)Nc2ccc(C)c(Cl)c2)cc1 | 2 | 78 | 97* | 5 | 3 | 3
O=C(O)CC(Cc1ccc(Cl)cc1)C(=O)Nc1ccc([N+](=O)[O-])cc1 (stereo not given) | 1 | 5 | 11 | 7 | 14 | -4
Cc1cc(C)c(Nc2cc(S(=O)(=O)O)c(N)c3c2C(=O)c2ccccc2C3=O)c(C)c1 | -2 | -20 | 28 | 18 | 17 | 44*
CC(=O)Nc1ccc(SCCN2CCC(C)CCC2=O)cc1 (stereo not given) | . | 10 | 3 | . | -1 | .
CCC(=O)Nc1cccc(C2=NOC3(C2)CC(C(N)=O)N(C(=O)Cc2ccc([N+](=O)[O-])cc2)C3)c1 (stereo not given) | . | -2 | -16 | . | 0 | .
Cc1ccc2c(Cl)cc(Cl)c(O)c2n1 | . | 99* | 99* | . | 13 | .
CCOc1cc(C=C2C(=O)ON=C2C)ccc1OCc1ccccc1 | . | 6 | 3 | . | 0 | .
COc1ccc(Cc2c(Cl)ncnc2Cl)cc1 | 4 | 4 | 4 | 6 | 5 | 3
Oc1c(Cl)cc(Cl)cc1CN1CCN(Cc2ccccc2)CC1 | 0 | -3 | 0 | 10 | -1 | 4
CC(C)c1ccc(NC(=S)Nc2ccc(OC(F)(F)F)cc2)cc1 | -2 | 2 | -18 | 46 | 19 | -6
COc1ccccc1-c1nnc(SCc2nc3ccccc3s2)n1C | 1 | 5 | 0 | -7 | 1 | -13
Cc1ccc2c(c1)sc(-c1ccc(N(C)C)cc1)[n+]2C | 1 | 100* | 101* | 8 | . | -12
CCOC(=O)c1c(=O)n(O)c2ccc(OC)cc2[n+]1[O-] | 15* | -11 | -8 | -2 | 10 | -5
O=C(Nc1cccc(Cl)c1)NC1CC2CCC1C2 (stereo not given) | 2 | 3 | 2 | 100 | 32* | 0
CCCCC1CCC(c2ccc(C(N)=O)cc2)CC1 (stereo not given) | 1 | 1 | 20 | -4 | 7 | 4
SMILES | UGM FP inh | Sa RN4220 lethal | ugtP null kill | Mtb betalactam | Mtb hypoxia inh | Rv3671c protease
O=C1C(Br)=Cc2cccc3cccc1c23 | -1 | 83 | 92* | 98 | . | 1
OCCC1CC(O)C(O)[C@]2(CCCc3ccccc3O2)O1 (stereo not given in full) | . | 1 | -3 | . | -9 | .
NC(=O)c1ccsc1NC(=O)c1ccc([N+](=O)[O-])o1 | 2 | 100* | 100* | 100 | . | -2
Cc1onc(-c2ccccc2)c1C(=O)Nc1nnc(C(C)C)s1 | 3 | 10 | 2 | -6 | 14 | -6
O=C(Nc1cccc([N+](=O)[O-])c1)c1ccc2ccccc2c1O | 0 | 86* | 86* | -2 | 12 | -4
Cc1ccc(SCC(Cc2ccccc2)N2CCC(C)CCC2=O)cc1 (stereo not given) | . | 7 | -16 | . | 5 | .
N#Cc1ccc(C2=CC(=O)CC(c3ccc(Cl)cc3)C2)cc1 (stereo not given) | . | 1 | 4 | . | 8 | .
CCCCC(CC)COC1(c2ccccc2)OC(=O)c2ccccc21 (stereo not given) | -1 | -4 | 86* | 5 | 6 | -4
CC(SCc1ccccc1)C(=O)Nc1ccc(F)cc1 (stereo not given) | -1 | 8 | 4 | -2 | 10 | 6
Fc1ccc(CO/N=C/C2=C(Cl)c3ccccc3CC2)cc1 | -2 | . | . | 64 | . | 0
CSc1nc(-c2ccc(C)cc2)nc(C(Cl)Cl)n1 | 0 | 1 | 2 | 82 | 78* | 1
CNC(=O)c1c(NC(=O)C2=COCCO2)sc2c1CCN(C(=O)OC)C2 | 1 | 94* | 97* | -6 | 1 | 1
O=C(Nc1nnc(C(F)(F)F)s1)C1COc2ccccc2O1 (stereo not given) | 4 | 91 | 88* | 3 | . | -5
Cc1cccc(NC(=S)N=Nc2c(O)[nH]c3ccccc23)c1 | 2 | 99* | 95* | 9 | 14 | 24
Clc1ccc(-c2cc3ccccc3nc2N2CCCC2)cc1 | 3 | -3 | 72 | 97 | . | -5
COC(=O)C1=C(c2ccc(OC)c(OC)c2)CC2CCC1N2C(=O)NCCc1ccccc1 (stereo not given) | . | 1 | 3 | . | 7 | .
CN1C(=CC=NNC(=O)c2ccccc2Br)C(C)(C)c2ccccc21 | . | -2 | 88* | . | -4 | .
Cc1csc(NC(=O)c2nc3nccc(C)n3n2)n1 | 0 | 1 | 5 | 4 | 4 | 7
CCn1ccc(C(=O)NC2C(=O)N3C(C(=O)O)=C(C)CSC23)n1 (stereo not given) | 3 | 9 | 7 | 18 | . | -7
CCN(CC)c1ccc(C(=S)NC2CCCCC2)cc1 | 0 | 90 | + | -10 | -4 | 5
Cc1cccc(C(=O)NNC(=O)c2ccccc2)c1 | -1 | 4 | 1 | -8 | 2 | -3
CCCc1ccc(Oc2cn[nH]c2-c2ccc(O)cc2O)cc1 | 2 | 67 | 90* | 6 | -4 | 7
CC(C)(Sc1ccc(CCN(CCCCC2CCCCC2)C(=O)NC2CCCCC2)cc1)C(=O)O | 1 | 66 | 86* | 4 | 8 | -6
CC(N=Cc1cc([N+](=O)[O-])ccc1O)c1ccccc1 (stereo not given) | -5 | 85* | 67 | 1 | 14 | 4
COc1ccc(CCNc2c3ccccc3nc3ccccc23)cc1OC | -1 | -3 | 93* | -8 | 1 | 3
C=CCn1c(SCc2csc(-c3ccc(C)cc3)n2)nnc1-c1ccccc1OC | 1 | -7 | 90* | 71 | -4 | -11
CCOC(=O)Nc1sc2c(c1C(=O)OCC)CCC2 | 0 | -1 | 61 | 7 | 5 | 8
CCC(C)C(CNC(CNC)C(C)O)NCCc1ccc(OC)cc1 (stereo not given) | . | 8 | -1 | . | -3 | .
O=C(CSc1ccccn1)Nc1ccc(NC(=O)CSc2ccccn2)cc1 | 0 | 2 | 2 | 2 | 0 | -6

From PubChem
